Screening data deposited in PubChem by National Center for Advancing Translational Sciences (NCATS).
NPSR antagonist: qHTS Assay for Antagonists of the Neuropeptide S Receptor: cAMP Signal Transduction; Q6W5P4; Potency, µM (highest dose often 38.3 µM), for the others: at the highest dose activity change, negative = inhibition, usual class: inhibitors; 220,000 tested, 1% active; CHO-NPSR cells, cAMP TR-FRET, antagonist mode; note: nearly all actives have a fitted effect of over 50% in size
B2AR arrestin: qHTS assay of beta-arrestin-biased ligands of beta2-adrenergic receptor; beta-arrestin recruitment to beta2AR, cell-based reporter; 330,000 tested, 0.02% active; AID 492947, 2010; Potency, µM (series often up to 46.1 µM), without a hit: at the highest dose activation, most hits filed as activators;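 note: 0% = DMSO controls and full agonism = EC100 isoproterenol or metaproterenol; nearly all actives have a fitted effect of over 65% in size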
Target sequence (P07550 whole entry, looked up): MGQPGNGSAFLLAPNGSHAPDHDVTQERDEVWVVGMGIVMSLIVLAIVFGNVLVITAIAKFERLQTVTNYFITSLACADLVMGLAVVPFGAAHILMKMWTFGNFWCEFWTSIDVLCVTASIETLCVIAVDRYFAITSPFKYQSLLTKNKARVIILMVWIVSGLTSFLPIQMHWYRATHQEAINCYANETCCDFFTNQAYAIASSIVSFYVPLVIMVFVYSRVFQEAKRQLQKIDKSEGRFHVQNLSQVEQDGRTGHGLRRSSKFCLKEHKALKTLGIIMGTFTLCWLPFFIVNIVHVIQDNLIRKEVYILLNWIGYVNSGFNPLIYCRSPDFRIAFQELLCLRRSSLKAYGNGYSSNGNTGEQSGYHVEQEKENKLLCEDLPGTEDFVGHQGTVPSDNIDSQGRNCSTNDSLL
Gal4-VP16 FLuc: VP16 counterscreen qHTS for inhibitors of ROR gamma transcriptional activity; Potency, µM (top dose mostly 53.6 µM), without a hit: at the highest dose activity, negative = inhibition, usual class: inhibitors; 310,000 tested, 3.5% active; Drosophila S2 Gal4-VP16 UAS-luciferase, luminescence, 20 h; AID 2546, 2010;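 note: Gal4-VP16 expression switched on by copper sulfate through the metallothionein promoter; nearly all actives have a fitted effect of over 50% in size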
RORg inh: qHTS for inhibitors of ROR gamma transcriptional activity; Nuclear receptor ROR-gamma (Mus musculus), P51450; Drosophila S2 Gal4-RORgamma UAS-luciferase reporter, 20 h; Potency, µM (titrated, usually from 53.6 µM), for the others: top-dose activity change, negative = inhibition, most hits filed as inhibitors; 310,000 tested, 5.4% active; note: nearly all actives have a fitted effect of over 60% in size
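In this cell-based reporter format, copper sulfate (700 uM final) drives Gal4–ROR gamma fusion expression from a metallothionein promoter in Drosophila Schneider cells; compounds preincubated 1 hr, reporter read after 20 hr at ambient temperature.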
* marks the source's active call; other numbers are inactive results; ? = inconclusive; · = no result given; [ ] = remark or other dose. An excerpt weighted towards active compounds, which were near 5.7% of everything screened. Calls come from the whole dose curve; as a rule, active = well fitted curve in the direction sought with a large enough effect; inconclusive = small, poorly fitted or top-dose-only effect, or another doubt; inactive = no such curve, though single readings can be large; an effect the other way counts as inactive or inconclusive. Unless noted, % is set by controls: 0 for no effect and ±100 for the full control effect; potency is the fitted concentration of half-maximal effect.

SMILES	NPSR antagonist	B2AR arrestin	Gal4-VP16 FLuc	RORg inh
COCC(=O)N(Cc1cc2cccc(C)c2[nH]c1=O)c1ccccc1	·	-0.4%	·	·
O=C1N/C(=C/c2ccc(N3CCOCC3)cc2)C(=O)N1Cc1ccc(F)cc1	-9.8%[46.1 µM]	0.2%	-16.4%	-25.7%
CS(=O)(=O)c1ccc(Sc2nc3ccccc3s2)c([N+](=O)[O-])c1	-41.8%	-0.2%	10µM*	11.2µM*
O=C(Cc1ccc(Cl)cc1)N1CCN(c2ccccc2)CC1	·	0.0%	7.3%	3.5%
Cc1csc2c(N3CCN(C(=O)Nc4ccc(OC(F)(F)F)cc4)CC3)ncnc12	18.9%	-0.7%	12.6µM*	?
C=C/C1=C/Cc2ccccc2[C@H](C[N+](=O)[O-])C(C(C)=O)(C(=O)OC)C1 (some centres undefined)	·	·	2.0%	-1.8%
CC1CCCC2(C1)NC(=S)N(c1ccccc1)N2 (centres undefined)	-13.5%[46.1 µM]	-0.5%	-9.1%	12.6µM*
Cc1ccccc1-c1ccc2ncnc(N(C)C)c2c1	·	·	-18.1%	?
COC(=O)[C@]1(C)N[C@H](CN(C)S(=O)(=O)c2ccc(C(F)(F)F)cc2)[C@@H]2C(=O)N(C)C(=O)[C@@H]21	·	0.1%	·	·
CS(=O)(=O)c1ccccc1-c1nnc(NC(=O)C2=COCCO2)o1	·	0.0%	·	·
CC(C)c1nnc(NC(=O)c2sc3ccccc3c2Cl)s1	-8.2%[46.1 µM]	0.2%	?	8.91µM*
COc1cc(OC)c(/C=C2/C(=O)Nc3ccccc32)c(OC)c1	-7.5%[46.1 µM]	·	·	·
NS(=O)(=O)c1ccc(NC(=S)NC(=O)c2ccc3c(c2)OCO3)cc1	5.5%	0.0%	?	?
CCN1CCN(c2cc(C)c3cc(NC(=S)N4CCN(c5ccccc5F)CC4)ccc3n2)CC1	-29.0%	0.3%	?	12.6µM*
COc1ccc2cc(/C(C)=N/NC(=S)Nc3cc(S(=O)(=O)N4CCOCC4)ccc3N3CCOCC3)ccc2c1	-23.7%	0.0%	8.1%[10 µM]	6.31µM*
CSc1nc(C)cc(OCC(=O)N/N=C/c2ccccc2O)n1	0.3%[46.1 µM]	2.7%	0.708µM*	0.891µM*
COc1cnc(-c2ccccn2)nc1Oc1cccc(Cl)c1	-14.8%[46.1 µM]	-0.2%	15.8µM*	2.82µM*
COc1ccc(Oc2c(O)c3ccccc3n(C)c2=O)cc1	12.2%	-0.8%	2.9%	12.6%
Cc1c(C(=O)NC2CCCc3ccccc32)oc2ccccc12 (centres undefined)	-23.5%[46.1 µM]	0.1%	7.9%	4.47µM*
O=C(NCCc1ccccc1)C1CCC(=O)N(Cc2ccc(Cl)cc2)C1 (centres undefined)	·	0.4%	0.9%	10.2%
O=C(NCc1cc([N+](=O)[O-])ccc1O)c1cccnc1Sc1ccccc1Cl	·	0.1%	2.82µM*	3.55µM*
CN(c1cccc(Cl)c1)S(=O)(=O)c1cccc(C(=O)Nc2nc3ccccc3[nH]2)c1	?	-0.4%	3.55µM*	2.82µM*
CC1CCCCN1CCn1c(=S)[nH]c2ncccc2c1=O (centres undefined)	-4.2%[46.1 µM]	-0.5%	2.1%	-24.3%
CCOC(=O)c1ccc(NC(=O)c2nc[nH]c2C(=O)NCC(=O)OC(C)(C)C)cc1	-38.8%	-0.2%	15.8µM*	7.08µM*
Cc1cc(NC(=O)c2ccccc2F)on1	11.3%	-0.3%	-7.6%	-20.7%
SMILES	NPSR antagonist	B2AR arrestin	Gal4-VP16 FLuc	RORg inh
CCN(C[C@H]1N[C@@](Cc2ccccc2)(C(=O)OC)[C@H]2C(=O)N(C)C(=O)[C@@H]12)S(=O)(=O)c1ccc(OC)cc1	·	-1.0%	·	·
FC(F)Sc1ccc(NC(=S)NC2CCCCC2)cc1	-9.0%[46.1 µM]	0.5%	?	8.91µM*
O=C(Nc1cccc(C(=O)O)c1)/C(=C\c1ccc2c(c1)OCO2)NC(=O)c1ccc(Br)cc1	7.5%	-1.5%	-3.4%	24.5%
O=C(C=C=Nc1ccccc1)C(=O)N=C=Cc1ccccc1	?	-0.7%	7.08µM*	3.98µM*
COC(=O)/C(=N\Nc1ccc(Cl)cc1)Sc1nnc(-c2ccc(OC)cc2)n1C	18.0%	-0.5%	?	5.62µM*
CNC(=O)[C@H](Cc1c[nH]c2ccccc12)NC(=O)[C@@H](CC(=O)NO)CC(C)C	·	·	3.7%	5.7%
Cc1ccc(NC(=S)NCCc2c[nH]c3ccccc23)c(C)c1	50.9%	-0.4%	17.8µM*	7.94µM*
CN(C)S(=O)(=O)c1cccc(COc2ccccc2C(=O)Nc2ccccc2)c1	·	0.4%	-0.9%	31.0%
CC(=O)c1ccc(NC(=O)N2C3CCC2CC(O)(c2cccnc2)C3)cc1 (centres undefined)	11.6%	0.6%	3.9%[10 µM]	8.0%
CC(C)(C)S(=O)(=O)c1ccc2nc3c(n2c1)CCCC3	-1.7%[46.1 µM]	0.3%	-4.6%	-26.1%
CC(C)COCc1ccc(O)c2ncccc12	38.3%	-1.0%	1µM*	0.708µM*
Cc1sc2nc(COC(=O)c3c(F)cccc3F)[nH]c(=O)c2c1C	0.0%	0.0%	23.5%	12.6µM*
COc1ccc(OC)c(NC(=O)c2nc(S(=O)(=O)Cc3ccccc3)ncc2Cl)c1	·	-0.6%	?	5.01µM*
